What follows are sequences tested against AP4E1 (assay: pooled miR-30 sensor sort-seq; sequence = guide strand). Conditions: shRNA.

Sequence	sensor-assay potency score (higher = more potent)
TACAACTGTATTCACAAGGAGA	-0.841
TACATTAATTCACTTGTCCTTT	-0.311
TTTCTTTATACCTTCCAGCTTC	-0.271
TAACTTGAAGAAATCTCTGTGG	0.558
TATTTGTCTCTTTCAGTCCTGT	-0.0122
TTTTCTTCGTACAATCTCCTTA	0.18
TAAAGAAGCATCTACCACCAAG	-0.753
TTCATTATTACAGACTTCCATA	-0.778
TTTCAGACTACTCAGTTCCTGC	-0.633
TAATTTTTCTTCTTCGTGCTTG	0.244
TTCATTGTCTGAATAAACCATG	-0.705
AAGAACTTGAGATTGATCCTTT	0.655

Each sequence was assayed against AP4S1 in the same assay as above. Conditions: shRNA.

Sequence	sensor-assay potency score (higher = more potent)
TTCATAAATAGCCATCTCGTTC	-1.14
TTAGAAAGTCGAGTCTGCCCTT	0.201
TGAATGATGAACTGTCTGGAGA	-0.912
TAAATAGCCATCTCGTTCTCAG	-0.314
TATATCAGCTTAAAATCCTTAT	-0.456
TTATATTCAATGAAAGAGCATT	-1.02
TAAATCAAGAAAACATTCCGGA	0.763
TAGAAAGTCGAGTCTGCCCTTG	-0.4
ATTAACTCCAACCACAATGAAG	-1.9
TTTGAATGATGAACTGTCTGGA	0.922
TTGAATGATGAACTGTCTGGAG	0.198
TTGTTCATTGGATCGAGAGAGA	-1.06

The sequences below were run against APLNR in the same assay as above. Conditions: shRNA.

Sequence	sensor-assay potency score (higher = more potent)
TGTACTCACACTCAGACTGGTT	-1.04
TTTTACTGCGTCCAGACTCAGG	-1.25
TAATTATCTGCTGACACACAGC	-0.776
TTGACGTAGCTGATGCAGGTGC	0.046
TAGCACTGCACCTTAGTGGTGT	0.437
AGTCTGTGTACTCACACTCAGA	-2.07
AAGTACAACACACACAGACAAG	-1.41
TATCTAGTCAGTGTCATGGTGC	-0.323
TATCTGCTGACACACAGCCCAC	-1.74
TATAAGTACAACACACACAGAC	0.501
AAACACGGTCCAGAGCACCAGA	-0.76
TTCTCGTGCATCTGTTCTCCAC	-0.937
TACAGCGTCTTCACCAGGTGGT	0.0282
TAGCGGTCGAAGCTGAGGCCGG	-1.22
TAGCTGGCTGACTTCTCCCCAC	-0.754

Reference: the OligoGym collection
